From article PMC5836133, “The intracellular immune receptor Rx1 regulates the DNA-binding activity of a Golden2-like transcription factor”
Whole data set: some 16,000 sequences, median “e-score” near -0.044, cut for the highest 2% near 0.38. Shown is part of a subset that was picked to be rich in the highest values.

Molecular target: T1, GST-NbGlk1(82-244) (Nicotiana benthamiana)
T1 chain: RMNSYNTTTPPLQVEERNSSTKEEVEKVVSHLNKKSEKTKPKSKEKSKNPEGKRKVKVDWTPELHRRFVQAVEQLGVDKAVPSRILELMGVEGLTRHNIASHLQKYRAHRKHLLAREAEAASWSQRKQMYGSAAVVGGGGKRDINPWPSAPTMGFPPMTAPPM
Assay: protein-binding microarray; NbGlk1 is a Golden2-like transcription factor of Nicotiana benthamiana; high values mean tight binding
Conditions: protein: recombinant; tags: GST (pTH6838); dsDNA, one strand shown

| Sequence | binding signal |
| --- | --- |
| ATGAGATA | 0.20921 ± 0.000115 E-score |
| AATCGCAG | 0.224 ± 0.0787 E-score |
| ATCGTCAA | 0.231 ± 0.0882 E-score |
| ACGATCTG | 0.298 ± 0.0786 E-score |
| AAATATAT | 0.326 ± 0.0239 E-score |
| AGTATCAG | 0.272 ± 0.0918 E-score |
| AATCACCG | 0.281 ± 0.0154 E-score |
| AAGATCGA | 0.225 ± 0.00987 E-score |
| AAAATCGA | 0.381 ± 0.0174 E-score |
| ATCCTGGA | 0.296 ± 0.0334 E-score |
| AATCCGTG | 0.322 ± 0.0593 E-score |
| ACTAAAAT | 0.281 ± 0.0324 E-score |
| ATCGGGAA | 0.276 ± 0.0291 E-score |
| AGATCTAC | 0.347 ± 0.0432 E-score |
| AACAGATC | 0.305 ± 0.0266 E-score |
| AGATATAC | 0.241 ± 0.00443 E-score |
| ATCAGTGA | 0.218 ± 0.0932 E-score |
| ATTCGAAT | 0.221 ± 0.203 E-score |
| ATCGGAAA | 0.25 ± 0.0729 E-score |
| AATCCCGT | 0.366 ± 0.0273 E-score |
| AGAAATCA | 0.3794 ± 0.00281 E-score |
| AACGGATA | 0.215 ± 0.0275 E-score |
| AATCAATC | 0.25188 ± 0.000161 E-score |
| AAATCAAT | 0.31 ± 0.0292 E-score |
| AAAGATAC | 0.21 ± 0.0674 E-score |

| Sequence | binding signal |
| --- | --- |
| AATCTATC | 0.366 ± 0.0334 E-score |
| ACAATCGA | 0.201 ± 0.0349 E-score |
| AGGATTCC | 0.448 ± 0.00523 E-score |
| CAATCTCC | 0.349 ± 0.0541 E-score |
| ATTACCCC | 0.247 ± 0.0858 E-score |
| ATCTGAGG | 0.265 ± 0.031 E-score |
| ATCCCTTA | 0.215 ± 0.0752 E-score |
| ATTCTTGG | 0.242 ± 0.0219 E-score |
| ACCCAGAT | 0.247 ± 0.0788 E-score |
| ACGGGAAT | 0.324 ± 0.00778 E-score |
| ATCTTTTA | 0.259 ± 0.0767 E-score |
| AATCTTGA | 0.3773 ± 0.0026 E-score |
| ATCCTCAA | 0.322 ± 0.0217 E-score |
| ATCACACA | 0.274 ± 0.0193 E-score |
| AAATTCCC | 0.294 ± 0.0591 E-score |
| ACGGATCT | 0.265 ± 0.053 E-score |
| AATCTAGT | 0.421 ± 0.0336 E-score |
| ATTTCAAG | 0.23 ± 0.00665 E-score |
| AAATCCAA | 0.426 ± 0.042 E-score |
| ACATATCA | 0.216 ± 0.0561 E-score |
| ACAGTATC | 0.304 ± 0.0326 E-score |
| ATATGAAA | 0.266 ± 0.036 E-score |
| AATGATAT | 0.224 ± 0.0384 E-score |
| AAAATATT | 0.3158 ± 0.000558 E-score |
| CAAATATA | 0.245 ± 0.00998 E-score |

| Sequence | binding signal |
| --- | --- |
| AGGAGATC | 0.382 ± 0.00924 E-score |
| AGGAATCG | 0.295 ± 0.0158 E-score |
| ATCTCACG | 0.2 ± 0.0565 E-score |
| ATTTCACG | 0.242 ± 0.0818 E-score |
| ATAAGATA | 0.301 ± 0.0184 E-score |
| ACGTATAA | 0.241 ± 0.0276 E-score |
| AAATCACT | 0.26 ± 0.0391 E-score |
| ATCTTCGC | 0.237 ± 0.0198 E-score |
| ACGGAAAT | 0.345 ± 0.0654 E-score |
| ATAGGATA | 0.247 ± 0.133 E-score |
| ATTGCACC | 0.222 ± 0.00533 E-score |
| ATCCGCTG | 0.261 ± 0.0225 E-score |
| AGAATCTC | 0.469 ± 0.0125 E-score |
| ACAGAATA | 0.257 ± 0.0299 E-score |
| AAAAATCC | 0.437 ± 0.00502 E-score |
| ATCCGCAA | 0.325 ± 0.0306 E-score |
| AAATACGC | 0.2039 ± 0.00167 E-score |
| ATTTATTG | 0.216 ± 0.0481 E-score |
| ATTGTGCG | 0.2 ± 0.0823 E-score |
| AAATATCC | 0.42 ± 0.011 E-score |
| AGTATCTC | 0.235 ± 0.067 E-score |
| ATATTGCA | 0.225 ± 0.111 E-score |
| AATCCTAT | 0.376 ± 0.0141 E-score |
| ATCTAGAT | 0.398 ± 0.0867 E-score |
| AATTAGAT | 0.224 ± 0.00637 E-score |

| Sequence | binding signal |
| --- | --- |
| ATACTGTA | 0.274 ± 0.0926 E-score |
| AAATCTCA | 0.444 ± 0.0165 E-score |
| ATTATGGA | 0.277 ± 0.0309 E-score |
| CAAATATG | 0.212 ± 0.061 E-score |
| ATATCCAT | 0.43 ± 0.00596 E-score |
| ATATGCTA | 0.224 ± 0.0529 E-score |
| ATCATGAT | 0.205 ± 0.00494 E-score |
| ACGGTATC | 0.297 ± 0.0236 E-score |
| ATCTTGAC | 0.272 ± 0.0538 E-score |
| ATCTTGTG | 0.318 ± 0.0738 E-score |
| AAGATATC | 0.4749 ± 0.00348 E-score |
| CACACAGA | 0.201 ± 0.0131 E-score |
| AATCGTTG | 0.203 ± 0.0845 E-score |
| AATCAGCG | 0.312 ± 0.0496 E-score |
| AATCGCGG | 0.317 ± 0.0232 E-score |
| AAAGATCC | 0.292 ± 0.0246 E-score |
| ATTCGGTA | 0.241 ± 0.0544 E-score |
| AAATCCCT | 0.354 ± 0.00608 E-score |
| AATCCTCC | 0.375 ± 0.00794 E-score |
| AGAATTCG | 0.221 ± 0.0588 E-score |
| ACTGATAC | 0.204 ± 0.0454 E-score |
| AGGATCTC | 0.402 ± 0.0113 E-score |
| AATCACTG | 0.269 ± 0.00608 E-score |
| AATCTCCA | 0.389 ± 0.05 E-score |
| AATCTTAA | 0.411 ± 0.0114 E-score |

| Sequence | binding signal |
| --- | --- |
| CAATCTTC | 0.294 ± 0.0422 E-score |
| ACGGATAT | 0.381 ± 0.03 E-score |
| ACCGCAAT | 0.302 ± 0.00387 E-score |
| AGATACGC | 0.422 ± 0.0238 E-score |
| ATTCCGCG | 0.256 ± 0.00946 E-score |
| AATCCGCG | 0.396 ± 0.0375 E-score |
| ATAATCGC | 0.207 ± 0.0834 E-score |
| ATTCCTTA | 0.228 ± 0.0221 E-score |
| AATATTTG | 0.2529 ± 0.00132 E-score |
| ATTCTCAA | 0.329 ± 0.0151 E-score |
| ATATAGAA | 0.254 ± 0.0436 E-score |
| ATTGCGAG | 0.24 ± 0.0521 E-score |
| ATGGAAAT | 0.335 ± 0.0407 E-score |
| ATATTTTC | 0.363 ± 0.0153 E-score |
| ATCCGGTG | 0.295 ± 0.0985 E-score |
| CAATCGAA | 0.202 ± 0.113 E-score |
| AATCCTGT | 0.371 ± 0.0247 E-score |
| AGATACCA | 0.204 ± 0.131 E-score |
| ACGAGAAT | 0.31 ± 0.0433 E-score |
| ATAATCAA | 0.216 ± 0.00752 E-score |
| ATTTAGAA | 0.279 ± 0.0333 E-score |
| ATCTAGTA | 0.316 ± 0.0615 E-score |
| ATCGCCAA | 0.206 ± 0.00895 E-score |
| AGATCTTC | 0.428 ± 0.0156 E-score |
| ATTACGCA | 0.355 ± 0.0219 E-score |

| Sequence | binding signal |
| --- | --- |
| ATATCGGC | 0.354 ± 0.0162 E-score |
| ATCTCTCG | 0.231 ± 0.0608 E-score |
| AAAATCAC | 0.36 ± 0.0307 E-score |
| AATATATC | 0.311 ± 0.00568 E-score |
| ATTTTCAC | 0.34 ± 0.0212 E-score |
| CAGATATC | 0.4684 ± 0.00421 E-score |
| AGGTAAAT | 0.205 ± 0.0739 E-score |
| AATCTAAC | 0.413 ± 0.0271 E-score |
| ATCCGGTA | 0.286 ± 0.0898 E-score |
| ATCGGAGA | 0.249 ± 0.0227 E-score |
| AAGATTTG | 0.3926 ± 0.000402 E-score |
| ATCCTCAT | 0.212 ± 0.0808 E-score |
| ACGAGATA | 0.2747 ± 0.00202 E-score |
| ATATCAAC | 0.287 ± 0.0867 E-score |
| ATAGCGTA | 0.266 ± 0.0123 E-score |
| AATCTTAT | 0.377 ± 0.038 E-score |
| ATATTGTG | 0.235 ± 0.0938 E-score |
| ATAATCGA | 0.216 ± 0.00243 E-score |
| ACAAAAAT | 0.238 ± 0.045 E-score |
| AGATATAA | 0.208 ± 0.0225 E-score |
| AACAATCT | 0.244 ± 0.0358 E-score |
| ATCTCCAA | 0.342 ± 0.0598 E-score |
| ATATCTGC | 0.438 ± 0.0129 E-score |
| AATCTAAA | 0.403 ± 0.0351 E-score |
| ATCTCGGA | 0.36 ± 0.00407 E-score |

| Sequence | binding signal |
| --- | --- |
| ATATGCTG | 0.258 ± 0.0732 E-score |
| CAATCGCA | 0.23 ± 0.0233 E-score |
| AGCAAATA | 0.221 ± 0.0663 E-score |
| ACCAGATC | 0.2 ± 0.124 E-score |
| AATCGCGC | 0.311 ± 0.0585 E-score |
| ATCTGGGG | 0.27 ± 0.147 E-score |
| ATATTCCA | 0.326 ± 0.0114 E-score |
| AATCTCGA | 0.436 ± 0.00491 E-score |
| AAAAATAA | 0.229 ± 0.0366 E-score |
| AGATTTGA | 0.327 ± 0.0876 E-score |
| ATTCTTCA | 0.324 ± 0.0737 E-score |
| AATTTTGG | 0.25 ± 0.0182 E-score |
| ATATCGAG | 0.296 ± 0.0718 E-score |
| AATCTCAC | 0.394 ± 0.0342 E-score |
| ACTCGTAA | 0.247 ± 0.062 E-score |
| ATCGAATA | 0.235 ± 0.0136 E-score |
| ATCCCCGC | 0.2 ± 0.0376 E-score |
| AGATTTTG | 0.4649 ± 0.003 E-score |
| AATCAAGG | 0.258 ± 0.0284 E-score |
| AGATATCA | 0.434 ± 0.0219 E-score |
| AGGATACG | 0.357 ± 0.0118 E-score |
| AATCTTTA | 0.352 ± 0.0119 E-score |
